Assay results taken from PubChem BioAssay AID460 (PCMD, 2006).
Screen size: about 58,000 compounds; about 100 (0.17%) were called active. Cut-off read from the data, not from the text of the source: active = inhibition above about 45%; inactive = the rest. For the sample, actives were picked, then their nearest neighbours and some compounds at random.

What follows are compounds tested against Procathepsin L (Homo sapiens) (UniProt P07711) (assay: blockers of CTSL protease activity – biochemical (AID 460;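 note: 0% = enzyme with no compound and 100% = no enzyme blank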)). Details: purified cathepsin L, fluorogenic substrate, fluorescence; active compounds read high;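 tested at 10 µM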.
Procathepsin L (Homo sapiens), sequence (P07711 114-288 limits assumed): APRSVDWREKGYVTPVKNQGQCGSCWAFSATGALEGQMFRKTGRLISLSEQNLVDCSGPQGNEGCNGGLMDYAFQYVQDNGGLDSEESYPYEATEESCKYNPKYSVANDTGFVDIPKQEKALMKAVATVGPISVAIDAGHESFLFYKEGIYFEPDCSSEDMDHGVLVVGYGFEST
Procathepsin L (Homo sapiens), sequence (P07711 292-333 limits assumed): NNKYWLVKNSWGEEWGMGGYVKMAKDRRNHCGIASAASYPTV

inhibition, inactive:
CCC(C)n1[nH]c(=O)c2c(C)cc(C)nc21 (configuration not stated) 12.4%, O=C(NCCCNC(=O)NC1CCCCC1)NC1CCCCC1 4.27%, COc1ccc(CN2CN(C(C)C)CSC2=S)cc1 17%, N#Cc1c2c(c(N3CCN(CCO)CC3)n3c1nc1ccccc13)CCCC2 10.1%, Cn1c(=O)c2cn(-c3cccc4ccccc34)cc2n(C)c1=O 6.9%, CCOC(=O)c1c(C)nc(-c2ccccc2)nc1NC(=O)C(C)C 22.7%, COc1ccc(Cn2cccc(NC(=O)Nc3ccc(C#N)cc3)c2=O)cc1 -10.3%, O=C(CN1C(=O)CCC1=O)Nc1ccc(S(=O)(=O)N2CCOCC2)cc1 5.22%, CCOC(=O)CCc1c(C)c2ccc(OCc3nn[nH]n3)c(C)c2oc1=O -20.7%, CCCC(=O)C1=C(N(C)c2ccccc2)CC(C)(C)C(C(=O)OC)C1=O (configuration not stated) -1.31%, CCOc1ccccc1C1NC(=O)NC(C)=C1C(=O)OCc1ccco1 (configuration not stated) 16.9%, CSCCC(NS(=O)(=O)/C=C/c1ccccc1)C(=O)N1CCC(C)CC1 (configuration not stated) 7.86%, CCC(=O)Nc1nc(OC)cc(OC)n1 -4.97%, NC(=O)c1ccsc1NC(=O)c1ccco1 3.89%, CC1=NC2(CCCc3c2no[n+]3[O-])N(O)C1(C)C (configuration not stated) 1.32%, Cc1cccn2c(=O)c3cc(C#N)c(=O)n(CCCN4CCOCC4)c3nc12 -56.6%, Cc1ccc(S(=O)(=O)C2(S(=O)(=O)c3ccc(C)cc3)CCCC2)cc1 -3.77%, CCCOc1ccc(CN(CCO)CCO)cc1C(=O)OC 8.62%, CCn1c(-c2cc(OC)ccc2OC)csc1=Nc1c(C)n(C)n(-c2ccccc2)c1=O -2.42%, Fc1ccc2[nH]c3c(N4CCN(Cc5ccc6c(c5)OCO6)CC4)ncnc3c2c1 -9.64%, COc1ccc(OCCCON2C(=O)c3ccccc3C2=O)cc1 -4.83%, O=C(CS(=O)(=O)c1cn(Cc2cccc(F)c2)c2ccccc12)N1CCCCC1 17.3%, CCCCOc1ccc(-c2ncc(C(=O)OCC)c(N)n2)cc1 4.53%, COC(=O)C1=C(C)N(C)C(C)=C(C(=O)OC)C1c1cccc(Br)c1 10.9%, O=C(/C(=N\O)n1cncn1)c1ccc(Br)cc1Br 5.57%, COc1ccccc1CNC(=O)C1CCN(S(C)(=O)=O)CC1 2.28%, N#Cc1c(N)n(CCOC(=O)c2ccc(Cl)cc2)c2nc3ccccc3nc12 -4.03%
